{
  "source": "PubChem BioAssay AID743279",
  "about": "(National Center for Advancing Translational Sciences (NCATS), 2014)",
  "note": "Screen size: about 360,000 compounds; about 17,000 (4.7%) were called active. Inconclusive results (about 5%) are left out. The entries come from a sample that favours actives as a whole. A number with no mark means an inactive call. Rule as the data show it: active = activity change below about -50%; inconclusive = mostly about -30% to -49%; inactive = weaker than that. % is scaled to controls: 0 for no effect and ±100 for the full control effect.",
  "data": [
    {"assay": "qHTS for Inhibitors of Inflammasome Signaling: IL-1-beta AlphaLISA Primary Screen", "conditions": "THP-1 LPS/ATP IL-1B secretion, 16 h; at 57.5 µM, hits give low values", "procedure,_shortened": "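Secreted IL-1B measured by AlphaLISA bead assay after 16 h compound exposure of THP-1 cells; compounds (final up to 57.5 uM) added 1 h before LPS (250 ng/mL) and ATP (1.25 mM) stimulation; lower signal means less secretion.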", "values": [
      {"smiles": "CC=CCn1c(SCCCc2ccccc2)nc2c1c(=O)[nH]c(=O)n2C", "activity change": "34.7%"},
      {"smiles": "CCc1ccc(C2C(C#N)=C(N)Oc3n[nH]c(CC(=O)OC)c32)cc1", "note": "(stereo unspecified)", "activity change": "-9.71%"},
      {"smiles": "COc1cc(/C=C/C2=CC(C)(C)NC(=S)N2)cc(OC)c1OC", "activity change": "-71.3% (active)"},
      {"smiles": "COC(C[C@H](O)CC(=O)[C@@H](C)OCc1ccccc1)OC", "activity change": "-16.6%"},
      {"smiles": "O=C(OCCOc1ccccc1Cl)c1cc(S(=O)(=O)N2CCCCC2)ccc1N1CCOCC1", "activity change": "11.6%"},
      {"smiles": "COc1ccccc1N1CCN(/N=C/c2ccc(O)cc2O)CC1", "activity change": "-21.9%"},
      {"smiles": "C/C(=N\\Nc1nncc2ccccc12)c1ccc(Cl)c([N+](=O)[O-])c1", "activity change": "-6.54%"},
      {"smiles": "O=C(NCCc1ccc(Cl)cc1)c1cccc(N2CCCC2=O)c1", "activity change": "-5.88%"},
      {"smiles": "Cc1nc(-c2ccccc2)sc1C(=O)/C=C/c1ccccc1", "activity change": "-84.3% (active)"},
      {"smiles": "CC(C)OC(=O)c1ccc(NCc2cc(O)ccc2O)cc1Cl", "activity change": "0%"},
      {"smiles": "Cc1nc2ccccc2nc(C)c1=NOCc1ccc(Cl)cc1Cl", "activity change": "0%"},
      {"smiles": "CC1=C[C@H]2Cc3cc(C)cc(C)c3S(=O)(=O)[C@@H]2C=C1", "activity change": "-1.95%"},
      {"smiles": "CCN(CC)CCCN=C(N)N", "activity change": "-17.5%"},
      {"smiles": "COc1cccc(CNc2nc3nc4c(c(=O)n3[nH]2)CCC4)c1", "activity change": "-4.67%"},
      {"smiles": "COC(=O)c1ccc(COC(=O)c2cnc(Cl)c(Cl)c2)cc1", "activity change": "-13.4%"},
      {"smiles": "CCOC(=O)N/N=C/c1cccnc1", "activity change": "33.8%"},
      {"smiles": "Cc1c(C(C)(C)O)[nH]c2ccc(C#N)cc12", "activity change": "38.6%"},
      {"smiles": "CCC(C)Sc1nc(C)nc2c1c(=O)n(C)c(=O)n2C", "note": "(stereo unspecified)", "activity change": "11.7%"},
      {"smiles": "COc1ccc2c(c1)O/C(=C\\c1ccccc1O)C2=O", "activity change": "45.7%"},
      {"smiles": "CCCCC(O)(CCCC)C(=O)NN(C(=O)CCl)c1ccccc1", "activity change": "-78.2% (active)"},
      {"smiles": "Cc1ccsc1CNn1cnnc1SCc1ccccc1F", "activity change": "-6.1%"},
      {"smiles": "O=S(=O)(Cc1ccc(Cl)cc1Cl)c1ccc(Cl)cc1", "activity change": "-1.43%"},
      {"smiles": "CCN(CC)CCNC(=O)c1sc2ncn(CC(=O)Nc3ccc(C)c(Cl)c3)c(=O)c2c1C", "activity change": "-75.6% (active)"},
      {"smiles": "COc1ccc2cc(C(=O)O)n(CC(=O)c3ccccc3)c2c1", "activity change": "0%"},
      {"smiles": "O=C(Nc1cccc(O)c1)c1ccc(C(=O)c2ccccc2)o1", "activity change": "-53.4% (active)"},
      {"smiles": "CC(=O)Oc1c(C(=O)c2nnc(C)o2)c(=O)n(Cc2ccccc2)c2ccccc12", "activity change": "-63.6% (active)"},
      {"smiles": "Cc1n[nH]c(=O)c2c(NC(=O)CSc3ccccc3F)oc(C)c12", "activity change": "-0.579%"},
      {"smiles": "Cc1nn(-c2ccccc2)c2c1C(=O)NC(=O)C(C)(C)C2", "activity change": "-17.4%"},
      {"smiles": "CCOC(=O)Nc1sc(C(=O)N(C)C)c(C)c1C(=O)OCC", "activity change": "20.1%"},
      {"smiles": "CC(=O)Nc1cccc(OCC(=O)/C=C2\\N(C)c3ccccc3C2(C)C)c1", "activity change": "-82% (active)"},
      {"smiles": "CC(C)c1cccc(C(C)C)c1Nc1cn[nH]c1", "activity change": "-1.8%"},
      {"smiles": "O=C(NCCC1=CCCCC1)C1CCN(Cc2cnn(-c3ccccc3)c2-n2cccc2)CC1", "activity change": "-64.8% (active)"},
      {"smiles": "CN1CCN(c2ccc(NC(=O)c3ccc4c(c3)OCCO4)cc2Cl)CC1", "activity change": "-72.6% (active)"},
      {"smiles": "Cc1cccc(NC(=O)C(C)SCc2ccccc2)c1", "note": "(stereo unspecified)", "activity change": "58.8%"},
      {"smiles": "CCN1CCN(C(=O)N(Cc2ccc(Cl)cc2)S(=O)(=O)c2ccc(C)cc2)CC1", "activity change": "-3.62%"},
      {"smiles": "CCCCOc1ccc(CSC(=N)N)cc1[N+](=O)[O-]", "activity change": "-102% (active)"},
      {"smiles": "OC[C@@H]1CN(Cc2ccc(F)cc2)C[C@H](n2cnc3c(NC4CCCC4)ncnc32)O1", "activity change": "0%"},
      {"smiles": "COc1ccc(C2OC(CCc3ccccc3)Cc3[nH]c(=S)[nH]c(=O)c32)cc1", "note": "(stereo unspecified)", "activity change": "-10.2%"},
      {"smiles": "CCCCC[C@H](C)N1C[C@@H](COCc2ccccc2)Oc2cc(N3CCC[C@@H]3CO)ccc2S1(=O)=O", "activity change": "0.594%"},
      {"smiles": "CN(C)/C(=N\\OC(=O)c1ccccc1)c1nonc1N", "activity change": "23.1%"},
      {"smiles": "O=C1OC[C@@H]2CCCN2C(=O)[C@H](CC(=O)N(CCO)Cc2ccccc2)C/C=C\\CC[C@@H]1Cc1ccc(F)cc1", "activity change": "-27.7%"},
      {"smiles": "CN(C(=O)CCN1C(=O)/C(=C/c2ccccc2F)SC1=S)C1CCS(=O)(=O)C1", "note": "(stereo unspecified)", "activity change": "-99.1% (active)"},
      {"smiles": "C=CCn1c2c(c3ccccc31)CCC2", "activity change": "0%"},
      {"smiles": "CCN(c1ccccc1)S(=O)(=O)c1cc(C(=O)NCc2ccccn2)ccc1C", "activity change": "-10.4%"},
      {"smiles": "CC1(C)C=Cc2c(ccc3c2OC[C@@H](c2ccc(O)cc2O)C3)O1", "activity change": "-13.2%"},
      {"smiles": "CCC(=O)N1CCc2cc(Br)c(S(=O)(=O)NCCN3CCCCC3CC)cc21", "note": "(stereo unspecified)", "activity change": "-5.22%"},
      {"smiles": "CS(=O)(=O)N(CC(=O)N1CCN(Cc2ccccc2)CC1)c1ccc2c(c1)OCCO2", "activity change": "-2.68%"},
      {"smiles": "CSc1ccccc1NC(=O)CN(C)CC(=O)Nc1ccc(Cl)cc1[N+](=O)[O-]", "activity change": "-0.613%"},
      {"smiles": "CC(C)n1c(-c2cccs2)nc2ccccc21", "activity change": "-1.34%"},
      {"smiles": "COc1ccc(Cn2c(-c3ccc(Cl)cc3)c[n+]3ccccc23)cc1", "activity change": "-79.9% (active)"},
      {"smiles": "C#CCOCCOCCOCCNc1nc(N2CCN(C(=O)[C@H](CCCCN)n3cc(CCC(=O)O)nn3)CC2)nc(N2CCN(C(=O)[C@H](CCCCN)n3cc(CC(C)O)nn3)CC2)n1", "note": "(stereo partly specified)", "activity change": "3.3%"},
      {"smiles": "CSCCC(NC(=O)COc1ccccc1)C(=O)OCc1ccc(Cl)cc1", "note": "(stereo unspecified)", "activity change": "6.8%"},
      {"smiles": "Cc1cc(OCC(=O)Nc2nccs2)c2c(C)c(C)c(=O)oc2c1", "activity change": "6.37%"},
      {"smiles": "O=C(CSc1ccc([N+](=O)[O-])cn1)Nc1ccc(N2CCOCC2)c(Cl)c1", "activity change": "-12.5%"},
      {"smiles": "CC(C)Cc1ccc(-c2cc3nc(NCc4cccc(Cl)c4)ccn3n2)cc1", "activity change": "16.6%"},
      {"smiles": "O=C(NCc1ccccc1)C1=C[C@@H](c2ccc(C(F)(F)F)cc2)C[C@@H](OCc2ccc(CO)cc2)O1", "activity change": "-53.9% (active)"},
      {"smiles": "Cc1cccc(N2CCN(C(=O)c3cccc(N4C(=O)C5C6C=CC(C6)C5C4=O)c3)CC2)c1C", "note": "(stereo unspecified)", "activity change": "-52.9% (active)"},
      {"smiles": "CCOc1ccc(CCN2C(=O)C(=O)N([C@@H](Cc3ccc(O)cc3)CN3CCC[C@H]3CN3C(=O)C(=O)NC[C@@H]3CC(C)C)C[C@@H]2Cc2ccccc2)cc1", "activity change": "13.9%"},
      {"smiles": "CC(C(=O)NCCc1ccc(S(N)(=O)=O)cc1)N1C(=O)CC(C)(C)Sc2ccccc21", "note": "(stereo unspecified)", "activity change": "25.8%"},
      {"smiles": "COc1ccc(NC(=S)NC2CCS(=O)(=O)C2)cc1", "note": "(stereo unspecified)", "activity change": "7%"},
      {"smiles": "CCOC(=O)c1c(C)nc2c(c1C)c(=O)oc1ccccc12", "activity change": "7%"},
      {"smiles": "COc1ccc(-c2ccc(CN3C(CC(C)C)C(=O)N(Cc4cn(CC5CCCCC5)nn4)CCS3(=O)=O)cc2)cn1", "note": "(stereo unspecified)", "activity change": "-12.3%"},
      {"smiles": "O=C(NNC1=C(C(=O)C(F)(F)F)CCC1)c1ccncc1", "activity change": "28.1%"},
      {"smiles": "COc1cc(/C=C/CNC[C@H]2O[C@@H](n3cnc(C(N)=O)n3)[C@H](O)[C@@H]2O)ccc1O", "activity change": "-17.5%"},
      {"smiles": "Nc1ccc(C(=O)Nc2ccccc2N)cc1", "activity change": "-21%"},
      {"smiles": "CCc1nc2ccc(C(=O)N3CCN(S(=O)(=O)CC)CC3)cn2c1N(C=O)CCC(C)C", "activity change": "36.3%"},
      {"smiles": "COc1ccc(/C=C(\\C#N)C(=O)NCCCn2ccnc2)cc1", "activity change": "-1.26%"},
      {"smiles": "Nc1nc(CSc2nnnn2-c2ccccc2)nc(Nc2ccccc2)n1", "activity change": "-29.1%"},
      {"smiles": "CC(=O)N[C@H]1[C@H]([C@H](O)[C@H](O)CO)OC(C(=O)O)=C[C@@H]1O", "activity change": "1.96%"},
      {"smiles": "Cc1cc(C)c(-c2c(O)c3ccccc3n(C)c2=O)c(C)c1", "activity change": "13%"},
      {"smiles": "C=CCC[C@@H](Cc1ccc(F)cc1)C(=O)OC[C@@H](C)NC(=O)[C@H](CC=C)CC(=O)N(CCO)Cc1ccccc1", "activity change": "-24.1%"},
      {"smiles": "O=C(NCc1ccc(F)cc1)c1cc(C2CCCCN2C(=O)c2ccccn2)on1", "note": "(stereo unspecified)", "activity change": "42.4%"},
      {"smiles": "COC(=O)c1ccc(Oc2nc(Nc3ccc(F)cc3)nc(N3CCCC3)n2)cc1", "activity change": "-60.2% (active)"},
      {"smiles": "CC1=C(C(=O)N(C)C)CC(CC(=O)NCCN2CCOCC2)C(=O)N1Cc1ccccc1", "note": "(stereo unspecified)", "activity change": "17.7%"},
      {"smiles": "O=C(CSc1nc2nccnc2c(=O)n1Cc1cccs1)Nc1ccccc1F", "activity change": "2.93%"},
      {"smiles": "CCCCOC(=O)NCN1C(=O)C2C3C=CC(C3)C2C1=O", "note": "(stereo unspecified)", "activity change": "26.4%"},
      {"smiles": "CN/C(=C\\[N+](=O)[O-])NCCSCc1csc(CN(C)C)n1", "activity change": "0.154%"},
      {"smiles": "Cn1cc([N+](=O)[O-])c(C(=O)Nc2ccc3c(c2)OCCO3)n1", "activity change": "-66.8% (active)"},
      {"smiles": "O=C(CN1C(=O)S/C(=C\\c2ccccc2Cl)C1=O)NC1C=CS(=O)(=O)C1", "note": "(stereo unspecified)", "activity change": "-99.6% (active)"},
      {"smiles": "CCCNC(=O)CSc1nc(Cc2ccccc2)nc2ccccc12", "activity change": "-58.7% (active)"},
      {"smiles": "CCCNC(=O)c1cc(C2CCCCN2S(=O)(=O)c2cn(C)cn2)on1", "note": "(stereo unspecified)", "activity change": "1.68%"},
      {"smiles": "CN(C)CCN(C(=O)CN1C(=O)c2ccccc2C1=O)c1nc2cc3c(cc2s1)OCCO3", "activity change": "10%"},
      {"smiles": "CSc1ncc(C(=O)NCCCc2ccccc2)c(C)n1", "activity change": "0%"},
      {"smiles": "Cc1ccc([C@H]2N[C@]3(CCCN(CC4CCCCC4)C3=O)[C@H]3C(=O)N(Cc4ccccc4)C(=O)[C@@H]23)cc1", "activity change": "-9.33%"},
      {"smiles": "CCC(=O)Nc1ccc(C(=O)CSc2nnc(CNc3ccc(Cl)cc3)o2)cc1OC", "activity change": "-55.7% (active)"},
      {"smiles": "COc1ccc(OC)c(-c2csc(NC(=O)COC(=O)C3CC3)n2)c1", "activity change": "-8.53%"}
    ]}
  ]
}
